# Source: PubChem BioAssay (NCI)
# About 83,000 compounds went through this panel and 20% of them were active in at least one assay; those are over-represented in the sample as a whole.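 How to read the values: 0–100, growth inhibition (40 = 60% inhibited); 0, no net growth; -100 to 0, cell death (-40 = 40% of starting cells died; -100 = all dead).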 Calls of active or inactive are those of the source.
# Test system: OVCAR-4 ovarian
# Experiment: NCI-60 one-dose screen, 48 h (100 = growth as untreated, 0 = no growth, -100 = all killed)
# Settings: 10 µM unless noted
# Method: Growth inhibition of the OVCAR-4 human tumor cell line is measured as a screen for anti-cancer activity. Cells are grown in 96 well plates and exposed to the test compound for 48 hours. Compounds are tested at a single concentration, which is 10^-5 M for most compounds. The reported endpoint is percent growth (GI% or GIPRCNT), where numbers from 0 - 100% represent growth inhibition, and numbers from -100% - 0 represent cell death. For example, a value of 40 represents 60% growth inhibition. A value of 0 means no net growth occurred over the course of the experiment. A value of -40 indicates 40% of cells at the beginning of the experiment died by the end of the experiment. A value of -100 means all cells are dead at the end of the experiment.
# NCI-60 Human Tumor Cell Lines Screen was performed using the standard one-dose NCI protocol, which is described in more detail at https://dtp.cancer.gov/discovery_development/nci-60/default.htm.
# Compounds with GIPRCNT values below 10 were considered active. Activity score was based on GIPRCNT using the following formula: […]
# Score is 0 for GIPRCNT values of 100 or above, 50 for GIPRCNT values of 0, and 100 for GIPRCNT values of -100.
row,SMILES,growth
1,CCCCCCCCCCCCCCCCCCNC(=O)[C@H]1CSC(c2ccc(OC)c(F)c2)N1 (stereo not given in full),76.9% (inactive)
2,Oc1cccc(Nc2nccc(-c3ccc4ccccc4c3)n2)c1,86.5% (inactive)
3,Brc1cccc(-c2cc(-c3ccc4c(c3)OCCO4)[nH]n2)c1,58.6% [25 µM] (inactive)
4,Cc1cc2cc3cc(C)c(N(C)C)cc3nc2cc1N(C)C,32.4% (inactive)
5,OCC1C2C=CC(C2)C1CO (stereo not given),94% (inactive)
6,CC#Cc1nc2ccccc2c(=O)[nH]1,18.4% (inactive)
7,O=C(COCc1c(-c2ccccc2)no[n+]1[O-])Nc1ccc(C(=O)/C=C/c2ccc3c(c2)OCO3)cc1,114% (inactive)
8,CC(=O)OCC1OC(OC2=C(CC=C(Cl)Cl)C(=O)c3ccccc3C2=O)C(OC(C)=O)C(OC(C)=O)C1OC(C)=O (stereo not given),-34.4% (active)
9,CCN(CC)CC(O)c1cc(-c2ccc(Cl)cc2)nc2c(C)c(Cl)ccc12 (stereo not given),-26% (active)
10,CC/C=C\C[C@H](O)C/C=C1/C(=O)C=C[C@@H]1C/C=C\CCCC(=O)NC(C)C,35.6% (inactive)
11,NC(=S)N/N=C/c1cc(-c2cccc(N)c2)ccn1,47.3% (inactive)
12,CS(=O)(=O)c1c(Nc2ccccc2)n[nH]c1N,117% (inactive)
13,CCOC(=O)C12CCCC1=CC(=O)CC2 (stereo not given),112% (inactive)
14,CN(C)c1ccc(C2Nc3ccccc3-n3cccc32)cc1 (stereo not given),87.1% (inactive)
15,COc1ncc(-c2ccc3ncnc(Nc4cccc(Cl)c4)c3c2)cc1NS(C)(=O)=O,70.7% (inactive)
16,CN1CCN(Cc2ccc(NC(=O)c3[nH]ncc3Nc3ncnc4sccc34)cc2)CC1,10.2% (inactive)
17,O=C1OC2C(I)C3CC2C1C3c1ccccc1 (stereo not given),96.3% (inactive)
18,Cc1sc2nc3[nH]/c(=C\c4ccc(Cl)cc4)c(=O)n3c(=O)c2c1C,105% (inactive)
19,COc1ccc(/C=C2\CN(C(=O)CCN3CCC(=NO)CC3)C/C(=C\c3ccc(OC)cc3)C2=O)cc1,28.2% (inactive)
20,Cc1cc(Nc2nc(N3CCOCC3)nc3ccccc23)n[nH]1,52.5% (inactive)

row,SMILES,growth
1,COc1cc(C(=O)/C=C/c2c(C)n([O-])c3ccc(C)cc3[n+]2=O)cc(OC)c1OC,36.9% (inactive)
2,O=c1[nH]c(-c2ccccn2)nc2sc3c(c12)CCCCC3,23.6% (inactive)
3,O=[N+]([O-])c1cccc(-c2nc3sccn3c2-c2ccnc(NCCCNS(=O)(=O)c3cccc(F)c3)n2)c1,-12.2% (active)
4,O=C(/C=C\c1ccc2ccccc2n1)c1cc(Cl)ccc1O,73.6% (inactive)
5,C=C1CC[C@@H]2[C@](C)(COC(C)=O)[C@H](OC(C)=O)CC[C@@]2(C)[C@@H]1CC(Nc1ccc(S(=O)(=O)Nc2ccc(Cl)nn2)cc1)C1=CCOC1=O (stereo not given in full),30.8% (inactive)
6,CN1CCN(Cc2ccc(NC(=O)c3cncc(C#Cc4cnc(N)c5cccnc45)c3)cc2C(F)(F)F)CC1,36.8% (inactive)
7,Cn1c2c(Cl)c(Cl)ccc2c2ccn3c(=O)c4ccccc4nc3c21,92.1% (inactive)
8,CC(=O)C1=C(O)C=C2Oc3c(C(=O)/C=C/c4cc(C(F)(F)F)cc(C(F)(F)F)c4)c(O)c(C)c(O)c3[C@]2(C)C1=O,12.5% (inactive)
9,CNCCCn1c2c(c3ccc([N+](=O)[O-])cc3c1=O)C(=O)c1cc(OC)cnc1-2,-25.9% (active)
10,C[C@H](CCC(=O)O)[C@H]1CC[C@H]2[C@@H]3CC[C@@H]4/C(=C\c5ccco5)C(=O)/C(=C\c5ccco5)C[C@]4(C)[C@H]3CC[C@]12C,80% (inactive)
11,CN(C)c1ccc(/C=C(\C#N)c2nc3ccccc3s2)cc1,90.9% (inactive)
12,C=C1CC2(OC1=O)C(=O)Nc1ccccc12 (stereo not given),37.3% (inactive)
13,Cc1ccc2c(c1)n([O-])c1cc(Cl)ccc1[n+]2=O,82.6% (inactive)
14,CNC(=O)c1cc(Oc2ccc3nc(NC(=O)Nc4ccc(N5CCC(N(C)C)CC5)cc4)sc3c2)ccn1,80.7% (inactive)
15,Cc1ccc(-c2nc(/C=N/Nc3cc(C)nc4ccc(Cl)cc34)c(C)o2)cc1,-90.8% (active)
16,CCN(CC)CC(C)Nc1ccc([N+](=O)[O-])c2sc3ccccc3c(=O)c12 (stereo not given),32.9% (inactive)
17,COc1ccc2[nH]c(=O)c(/C=C/C(=O)c3ccc(Nc4nccc(-c5ccc6ccccc6c5)n4)cc3)cc2c1,131% (inactive)
18,Cc1cc(Cl)ccc1Nc1nc(C(F)(F)F)ccc1C(=O)N/N=C/c1ccc(F)cc1,5.75% (active)
19,COc1cc(-c2c3sc(=O)[nH]c3nc3c2c(=O)[nH]n3C(C)C)cc2c1OCO2,86% (inactive)
20,O=C(Nc1cccc2c1C(=O)c1cccc(Nc3cccc4c3C(=O)c3cccc(NC(=O)c5ccccc5)c3C4=O)c1C2=O)c1ccccc1,118% (inactive)
